Test results: PubChem BioAssay (EPA / NIEHS)
Records with an inconclusive call do not appear. The source made the active and inactive calls. The calls were made as follows: active = hit-call score of the fitted dose curve at least 0.9, where 1 is the maximum; inconclusive = response in the unintended direction; inactive = score below 0.9.

Experiments:
[1] = target: human Colony Stimulating Factor 1 Receptor (CSF1R), CSF1R (gene 1436) (UniProt P07333); assay: NVS_ENZ_hCSF1R: NovaScreen (NVS) Enzymatic Assay for human Colony Stimulating Factor 1 Receptor (CSF1R) (AID 2283150)
Procedure, shortened: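 Compounds screened in duplicate at 25 uM, then concentration-response (top 50 uM) for those passing threshold such as 30% inhibition; recombinant CSF1R activity measured 1 h post-dosing via fluorescent substrate/product mobility-shift separation, loss of signal versus DMSO.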

[2] = target: human Caspase 2 (CASP2), CASP2 (gene 835) (UniProt P42575); assay: NVS_ENZ_hCASP2: NovaScreen (NVS) Enzymatic Assay for human Caspase 2 (CASP2) (AID 2283135)
Procedure, shortened: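 Single-point duplicate testing at 25 uM preceded concentration series topping at 50 uM. Activity of the recombinant E. coli-derived protease was followed by fluorescent substrate cleavage 1 h post-dosing, relative to DMSO.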

[3] = target: human AKT serine/threonine Kinase 2 (AKT2), AKT2 (gene 208) (UniProt P31751); assay: NVS_ENZ_hAKT2: NovaScreen (NVS) Enzymatic Assay for human AKT serine/threonine Kinase 2 (AKT2) (AID 2283141)
Procedure, shortened: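 Cell-free fluorescence/electrophoretic mobility shift readout of recombinant human AKT2 activity, 1 h after chemical dosing. Duplicate primary screen at 25 uM, then singleton concentration-response up to 50 uM; loss of signal versus DMSO baseline.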

[4] = target: human AKT serine/threonine Kinase 1 (AKT1), AKT1 (gene 207) (UniProt P31749); assay: NVS_ENZ_hAKT1: NovaScreen (NVS) Enzymatic Assay for human AKT serine/threonine Kinase 1 (AKT1) (AID 2283138)
Procedure, shortened: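 Screening first at 25 uM (duplicate), with threshold-passing chemicals re-tested in concentration series to a 50 uM maximum. Kinase activity read by fluorescence with mobility-shift separation of substrate and product, 1 h after dosing, DMSO baseline.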

[5] = target: human Caspase 5 (CASP5), CASP5 (gene 838) (UniProt P51878); assay: NVS_ENZ_hCASP5: NovaScreen (NVS) Enzymatic Assay for human Caspase 5 (CASP5) (AID 2283137)
Procedure, shortened: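 Loss of fluorescent signal versus DMSO scored for E. coli-derived human CASP5 cleaving a fluorescent substrate, 2 h post-dosing; compounds first tested at 25 uM in duplicate, hits rerun in concentration series with 50 uM top concentration.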

[6] = target: human Casein Kinase 1-delta (CK1D), CSNK1D (gene 1453) (UniProt P48730); assay: NVS_ENZ_hCK1D: NovaScreen (NVS) Enzymatic Assay for human Casein Kinase 1-delta (CK1D) (AID 2283148)
Procedure, shortened: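 Recombinant human CK1-delta, cell-free; fluorescent substrate with electrophoretic mobility-shift separation of product, read 1 h after dosing. Single 25 uM duplicate screen, then concentration-response up to 50 uM; loss of signal vs DMSO.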

[7] = target: human Beta-secretase (BACE), BACE1 (gene 23621) (UniProt P56817); assay: NVS_ENZ_hBACE: NovaScreen (NVS) Enzymatic Assay for human Beta-secretase (BACE) (AID 2283140);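 also: hits are inhibitors that reduce fluorescent substrate signal versus DMSO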
Procedure, shortened: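 Enzyme from SF9 cells was incubated 1 hour with compound and fluorogenic substrate, activity read by fluorescence. Single-concentration duplicates at 25 uM preceded concentration-response follow-up; fitting relative to DMSO baseline.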

[8] = target: human Aurora Kinase A - serine/threonine-protein Kinase 6 (AurA), AURKA (gene 6790) (UniProt O14965); assay: NVS_ENZ_hAurA: NovaScreen (NVS) Enzymatic Assay for human Aurora Kinase A - serine/threonine-protein Kinase 6 (AurA) (AID 2283142)
Method: (§1) NVS_ENZ_hAurA is a biochemical, single-readout assay that uses extracted gene-proteins in a cell-free assay. Measurements were taken 1 hour after chemical dosing in a 384-well plate.NVS_ENZ_hAurA is one of one assay component(s) measured or calculated from the NVS_ENZ_hAurA assay. It is designed to make measurements of enzyme activity, a form of enzyme reporter, as detected with fluorescence intensity signals by Fluorescence and electrophoretic mobility shift technology.Data from the assay component NVS_ENZ_hAurA was analyzed into 1 assay endpoint. This assay endpoint, NVS_ENZ_hAurA, was analyzed in the positive analysis fitting direction relative to DMSO as the negative control and baseline of activity. Using a type of enzyme reporter, loss-of-signal activity can be used to understand changes in the enzymatic activity as they relate to the gene AURKA. Furthermore, this assay endpoint can be referred to as a primary readout, because this assay has produced multiple assay endpoints where this one serves a enzymatic activity function. To generalize the intended target to other relatable targets, this assay endpoint is annotated to the kinase intended target family, where the subfamily is serine/threonine kinase. […]

CDK2 (gene 1017) = CDK2 (gene 1017) (UniProt P24941); assay: NVS_ENZ_hCDK2: NovaScreen (NVS) Enzymatic Assay for human Cyclin-Cependent Kinase 2 (CDK2) (AID 2283144)
Method: as §1, with “NVS_ENZ_hCDK2” for “NVS_ENZ_hAurA”, “plate.NVS_ENZ_hCDK2” for “plate.NVS_ENZ_hAurA”, “NVS_ENZ_hCDK2,” for “NVS_ENZ_hAurA,”, “CDK2.” for “AURKA.”

[9] = target: human AMP-activated Protein Kinase, alpha 1 (AMPKa1), PRKAA1 (gene 5562) (UniProt Q13131); assay: NVS_ENZ_hAMPKa1: NovaScreen (NVS) Enzymatic Assay for human AMP-activated Protein Kinase, alpha 1 (AMPKa1) (AID 2283130)
Procedure, shortened: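 Compounds were screened in duplicate at 25 uM, and those reaching ~30% inhibition were titrated up to 50 uM. The enzyme was recombinant human AMPKα1, and kinase turnover was read by fluorescence/mobility shift 1 h post-dosing as loss of signal versus DMSO.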

Chain of human Casein Kinase 1-delta (CK1D), CSNK1D (gene 1453) (P48730 whole entry, looked up): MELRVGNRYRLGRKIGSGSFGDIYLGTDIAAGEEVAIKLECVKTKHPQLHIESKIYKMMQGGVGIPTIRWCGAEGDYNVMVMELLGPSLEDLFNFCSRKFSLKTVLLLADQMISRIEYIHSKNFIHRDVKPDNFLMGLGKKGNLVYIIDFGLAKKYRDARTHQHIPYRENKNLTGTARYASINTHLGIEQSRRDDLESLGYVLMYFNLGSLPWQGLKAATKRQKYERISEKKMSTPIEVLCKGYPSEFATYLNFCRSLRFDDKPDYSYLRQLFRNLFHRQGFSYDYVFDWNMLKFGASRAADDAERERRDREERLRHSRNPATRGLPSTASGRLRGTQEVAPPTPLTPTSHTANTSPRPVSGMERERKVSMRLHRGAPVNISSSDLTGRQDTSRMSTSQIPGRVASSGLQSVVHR
Chain of human Colony Stimulating Factor 1 Receptor (CSF1R), CSF1R (gene 1436) (P07333 whole entry, looked up): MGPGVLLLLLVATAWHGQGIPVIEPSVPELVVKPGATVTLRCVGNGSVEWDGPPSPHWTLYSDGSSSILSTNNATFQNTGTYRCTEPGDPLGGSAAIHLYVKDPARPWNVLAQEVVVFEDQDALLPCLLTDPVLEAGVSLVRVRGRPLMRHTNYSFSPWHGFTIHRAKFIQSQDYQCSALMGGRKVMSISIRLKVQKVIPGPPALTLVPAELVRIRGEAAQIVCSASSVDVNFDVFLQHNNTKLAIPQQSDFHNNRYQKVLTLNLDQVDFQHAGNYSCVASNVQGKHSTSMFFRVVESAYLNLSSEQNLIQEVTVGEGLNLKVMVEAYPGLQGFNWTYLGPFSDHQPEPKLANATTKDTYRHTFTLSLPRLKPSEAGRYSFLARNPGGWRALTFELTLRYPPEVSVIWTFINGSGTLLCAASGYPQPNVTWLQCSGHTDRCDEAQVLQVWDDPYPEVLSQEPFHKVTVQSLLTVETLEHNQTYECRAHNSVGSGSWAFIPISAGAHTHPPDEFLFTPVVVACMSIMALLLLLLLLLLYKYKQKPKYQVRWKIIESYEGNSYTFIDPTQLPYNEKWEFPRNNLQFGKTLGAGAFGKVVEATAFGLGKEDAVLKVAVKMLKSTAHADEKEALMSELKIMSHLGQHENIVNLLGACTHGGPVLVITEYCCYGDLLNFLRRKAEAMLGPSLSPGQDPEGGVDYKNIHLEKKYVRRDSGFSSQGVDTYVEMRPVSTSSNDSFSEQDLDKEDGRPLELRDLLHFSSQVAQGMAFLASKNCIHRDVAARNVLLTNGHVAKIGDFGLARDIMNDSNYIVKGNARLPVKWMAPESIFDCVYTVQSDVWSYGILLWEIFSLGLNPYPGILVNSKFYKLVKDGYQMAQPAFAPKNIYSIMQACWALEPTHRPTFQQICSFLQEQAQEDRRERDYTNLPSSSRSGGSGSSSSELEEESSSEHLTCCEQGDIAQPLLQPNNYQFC
Chain of human Caspase 2 (CASP2), CASP2 (gene 835) (P42575 whole entry, looked up): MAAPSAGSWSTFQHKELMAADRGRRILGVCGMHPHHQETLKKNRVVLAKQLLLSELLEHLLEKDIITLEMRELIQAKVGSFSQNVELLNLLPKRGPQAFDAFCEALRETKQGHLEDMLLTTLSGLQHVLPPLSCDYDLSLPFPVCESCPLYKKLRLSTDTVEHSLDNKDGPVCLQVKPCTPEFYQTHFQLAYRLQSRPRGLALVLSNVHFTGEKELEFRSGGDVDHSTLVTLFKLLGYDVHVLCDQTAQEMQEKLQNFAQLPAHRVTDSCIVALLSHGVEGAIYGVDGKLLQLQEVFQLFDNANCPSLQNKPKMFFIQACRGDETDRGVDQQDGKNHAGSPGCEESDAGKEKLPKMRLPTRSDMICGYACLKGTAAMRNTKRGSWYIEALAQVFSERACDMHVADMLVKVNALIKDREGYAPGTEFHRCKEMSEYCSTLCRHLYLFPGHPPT
Chain of human AKT serine/threonine Kinase 1 (AKT1), AKT1 (gene 207) (P31749 whole entry, looked up): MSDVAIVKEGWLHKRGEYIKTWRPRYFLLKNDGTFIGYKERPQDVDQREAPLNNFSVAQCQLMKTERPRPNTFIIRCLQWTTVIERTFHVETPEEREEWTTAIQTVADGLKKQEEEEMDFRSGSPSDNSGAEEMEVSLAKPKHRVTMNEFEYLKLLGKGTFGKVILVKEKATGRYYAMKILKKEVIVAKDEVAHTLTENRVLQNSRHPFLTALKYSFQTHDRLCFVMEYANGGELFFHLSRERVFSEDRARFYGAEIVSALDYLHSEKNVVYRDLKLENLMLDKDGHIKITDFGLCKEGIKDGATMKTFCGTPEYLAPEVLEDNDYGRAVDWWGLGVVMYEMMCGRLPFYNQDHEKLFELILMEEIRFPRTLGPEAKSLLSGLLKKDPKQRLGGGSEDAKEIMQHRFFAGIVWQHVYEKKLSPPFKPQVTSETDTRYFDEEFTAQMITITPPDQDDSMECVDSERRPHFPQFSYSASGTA
Chain of human Beta-secretase (BACE), BACE1 (gene 23621) (P56817 whole entry, looked up): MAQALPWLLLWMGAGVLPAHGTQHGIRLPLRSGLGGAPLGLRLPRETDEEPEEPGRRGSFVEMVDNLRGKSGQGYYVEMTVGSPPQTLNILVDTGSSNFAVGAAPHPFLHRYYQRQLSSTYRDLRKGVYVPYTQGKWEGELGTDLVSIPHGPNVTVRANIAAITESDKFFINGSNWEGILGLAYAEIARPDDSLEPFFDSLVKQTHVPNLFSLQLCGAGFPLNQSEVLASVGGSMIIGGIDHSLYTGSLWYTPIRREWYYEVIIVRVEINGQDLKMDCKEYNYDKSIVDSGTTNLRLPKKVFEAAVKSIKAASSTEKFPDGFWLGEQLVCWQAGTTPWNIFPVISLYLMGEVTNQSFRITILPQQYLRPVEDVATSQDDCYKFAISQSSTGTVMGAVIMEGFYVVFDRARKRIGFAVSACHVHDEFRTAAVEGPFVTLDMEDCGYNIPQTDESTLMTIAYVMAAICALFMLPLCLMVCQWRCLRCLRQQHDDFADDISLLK
Chain of human Caspase 5 (CASP5), CASP5 (gene 838) (P51878 whole entry, looked up): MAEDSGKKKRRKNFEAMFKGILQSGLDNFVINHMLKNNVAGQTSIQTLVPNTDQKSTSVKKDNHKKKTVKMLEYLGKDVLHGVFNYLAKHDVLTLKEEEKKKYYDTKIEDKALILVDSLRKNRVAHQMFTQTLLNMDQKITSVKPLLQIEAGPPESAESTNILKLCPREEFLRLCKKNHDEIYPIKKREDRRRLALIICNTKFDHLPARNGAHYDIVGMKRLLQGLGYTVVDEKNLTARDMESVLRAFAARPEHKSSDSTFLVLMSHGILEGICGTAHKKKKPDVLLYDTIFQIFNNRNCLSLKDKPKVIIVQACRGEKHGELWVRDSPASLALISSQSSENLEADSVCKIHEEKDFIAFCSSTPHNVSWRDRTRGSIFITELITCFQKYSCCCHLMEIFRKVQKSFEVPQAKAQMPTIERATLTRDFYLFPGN
Chain of human AMP-activated Protein Kinase, alpha 1 (AMPKa1), PRKAA1 (gene 5562) (Q13131 whole entry, looked up): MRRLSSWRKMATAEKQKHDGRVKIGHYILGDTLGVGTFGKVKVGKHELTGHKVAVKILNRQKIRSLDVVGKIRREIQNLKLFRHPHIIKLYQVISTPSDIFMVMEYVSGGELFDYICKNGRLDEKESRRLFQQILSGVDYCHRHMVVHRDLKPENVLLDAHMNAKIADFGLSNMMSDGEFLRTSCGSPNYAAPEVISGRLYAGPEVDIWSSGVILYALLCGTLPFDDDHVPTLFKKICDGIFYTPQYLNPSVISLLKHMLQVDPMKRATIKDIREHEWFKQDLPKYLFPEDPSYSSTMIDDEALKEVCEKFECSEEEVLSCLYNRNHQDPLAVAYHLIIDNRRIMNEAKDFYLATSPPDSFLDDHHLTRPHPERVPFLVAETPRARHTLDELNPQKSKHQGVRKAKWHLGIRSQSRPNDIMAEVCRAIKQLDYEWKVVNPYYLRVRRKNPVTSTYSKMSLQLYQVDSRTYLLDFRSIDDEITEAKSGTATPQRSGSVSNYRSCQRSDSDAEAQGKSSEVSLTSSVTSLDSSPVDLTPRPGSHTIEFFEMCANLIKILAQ
Chain of human AKT serine/threonine Kinase 2 (AKT2), AKT2 (gene 208) (P31751 whole entry, looked up): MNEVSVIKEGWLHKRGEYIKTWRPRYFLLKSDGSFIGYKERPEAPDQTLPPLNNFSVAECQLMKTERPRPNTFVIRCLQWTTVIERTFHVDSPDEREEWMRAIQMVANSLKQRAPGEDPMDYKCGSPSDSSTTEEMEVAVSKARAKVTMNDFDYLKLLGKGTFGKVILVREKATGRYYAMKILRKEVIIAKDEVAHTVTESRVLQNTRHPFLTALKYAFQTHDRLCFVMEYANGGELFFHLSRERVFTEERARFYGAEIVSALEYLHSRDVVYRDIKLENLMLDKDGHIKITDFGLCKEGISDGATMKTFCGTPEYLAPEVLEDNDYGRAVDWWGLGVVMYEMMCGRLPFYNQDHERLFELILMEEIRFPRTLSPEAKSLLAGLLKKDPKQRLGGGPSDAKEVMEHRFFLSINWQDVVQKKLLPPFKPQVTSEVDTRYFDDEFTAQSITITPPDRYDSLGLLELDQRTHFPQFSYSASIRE
Chain of human Aurora Kinase A - serine/threonine-protein Kinase 6 (AurA), AURKA (gene 6790) (O14965 whole entry, looked up): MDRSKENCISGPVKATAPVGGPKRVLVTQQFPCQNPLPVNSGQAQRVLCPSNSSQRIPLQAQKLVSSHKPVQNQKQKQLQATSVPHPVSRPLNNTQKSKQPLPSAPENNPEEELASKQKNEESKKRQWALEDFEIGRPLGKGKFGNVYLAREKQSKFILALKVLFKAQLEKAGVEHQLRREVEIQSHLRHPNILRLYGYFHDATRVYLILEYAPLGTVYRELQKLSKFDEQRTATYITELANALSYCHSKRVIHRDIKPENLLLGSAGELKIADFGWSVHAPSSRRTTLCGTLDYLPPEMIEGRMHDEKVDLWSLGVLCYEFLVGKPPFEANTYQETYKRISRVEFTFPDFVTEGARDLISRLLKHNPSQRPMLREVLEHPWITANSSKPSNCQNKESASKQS

With `CCC(C)(C)c1ccc(O)cc1` the outcome [1] was “inactive”.
For `CCCCN(CCCC)SN(C)C(=O)Oc1cccc2c1OC(C)(C)C2`, the outcome [2] was “inactive”.
In the case of `CC(C)(C)c1ccc(O)cc1`, the outcome [3] was “inactive”.
With `CCOP(=S)(Oc1ccc([N+](=O)[O-])cc1)c1ccccc1` (stereo not given) the outcome [4] was “inactive”.
For `Cc1cccc(N)c1`, the outcome [4] was “inactive”.
With `Cc1ccc2c(c1N)C(=O)c1ccccc1C2=O` the AC50 [5] was 6.72 µM (active).
For `Cc1ccc(O)cc1C`, the outcome [6] was “inactive”.
`CCCN(CCC)c1c([N+](=O)[O-])cc(C(C)C)cc1[N+](=O)[O-]` was tested, and the outcome [7] was “inactive”.
With `NNC(N)=S` the outcome [7] was “inactive”.
`CCOS(=O)(=O)OCC` was tested, and the outcome [6] was “inactive”.
`CC(C)(C)OOC(C)(C)C` was tested, and the outcome [4] was “inactive”, the outcome [8] was “inactive” and the outcome (CDK2 (gene 1017)) was “inactive”. The outcome [1] was “inactive”.
For `O=P1(N(CCCl)CCCl)NCCCO1` (stereo not given), the outcome [9] was “inactive”.
In the case of `CC(Cl)(Cl)C(=O)O`, the outcome [2] was “inactive”.
`CCOP(=S)(OCC)SCSCC` was tested, and the outcome [2] was “inactive” and the outcome [4] was “inactive”.
For `c1ccc(OP(Oc2ccccc2)Oc2ccccc2)cc1`, the outcome [6] was “inactive”.
With `COCCOCCO` the outcome [2] was “inactive”.
For `O=[N+]([O-])c1ccccc1`, the outcome [6] was “inactive”.
In the case of `CCOP(=S)(S)OCC`, the outcome [5] was “inactive”.
In the case of `O=P(OCC(Br)CBr)(OCC(Br)CBr)OCC(Br)CBr` (stereo not given), the AC50 [7] was 14.3 µM (active).
In the case of `CSC(C)(C)C=NO`, the outcome [9] was “inactive” and the outcome [1] was “inactive”.
